# In the supplement of paper PMC11537057:
# Where a name gives a salt, the structure may show the parent alone. The campaign covered roughly 1,700 compounds. About 15 (0.9%) showed activity. What follows is part of a selection rich in actives, with near analogues and random picks from the rest. Unmarked numbers belong to inactive results.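 Rule for the calls: active = infection cut by 80% or more with cell growth above 90% in both runs; inactive = the rest.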
# System: HSV-1 strain 17 YFP-ICP4 in A549
# Assay: HSV-1 infection relative to DMSO (ICP4-YFP per H2B-RFP signal); higher = more viral infection (less antiviral activity), active = hit call of the paper
# Settings: 10 µM; 48 h; MOI: 0.1
# Description: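 Selleck FDA-approved library (L1300) screened in duplicate at 10 µM on A549 H2B-mRuby cells in 384-well plates, infected with HSV-1 strain 17 YFP-ICP4 at MOI 0.1 one hour before drug addition. Imaged after 2 days at 37°C. Cell growth (H2B-RFP) and infection (ICP4-YFP) are expressed as % of DMSO-treated wells. Hits: growth >90% and infection <20% of DMSO.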
row,SMILES,HSV-1 infection
1,CCCCCCCCCC(=O)N[C@H]1[C@H](Oc2c3cc4cc2Oc2ccc(cc2Cl)[C@@H](O[C@@H]2O[C@H](CO)[C@@H](O)[C@H](O)[C@H]2NC(C)=O)[C@@H]2NC(=O)[C@H](NC(=O)[C@@H]4NC(=O)[C@H]4NC(=O)[C@@H](Cc5ccc(c(Cl)c5)O3)NC(=O)[C@H](N)c3ccc(O)c(c3)Oc3cc(O)cc4c3)c3ccc(O)c(c3)-c3c(OC4O[C@H](CO)[C@@H](O)[C@H](O)[C@@H]4O)cc(O)cc3[C@@H](C(=O)O)NC2=O)O[C@H](CO)[C@@H](O)[C@@H]1O (stereo partly drawn) [Teicoplanin],89%
2,CN(C)Cc1ccc(S(=O)(=O)n2ccc(/C=C/C(=O)NO)c2)cc1 [Resminostat],64.2%
3,C1=N/C2=N/c3ccc(OCCN4CCCC4)c(c3)COC/C=C/COCc3cccc(c3)C(=C1)N2 [Pacritinib (SB1518)],22.2%
4,COc1ccc(CN(C(=O)[C@@H](N)Cc2c(C)cc(C(N)=O)cc2C)[C@@H](C)c2ncc(-c3ccccc3)[nH]2)cc1C(=O)O [Eluxadoline],97.4%
5,O=C(NC[C@H]1CN(c2ccc(N3CCOCC3=O)cc2)C(=O)O1)c1ccc(Cl)s1 [Rivaroxaban],110%
6,N.N.O=C([O-])C[O-].[Pt+2] [Nedaplatin],87%
7,N#C[C@@H]1CCCN1C(=O)CNC12CC3CC(CC(O)(C3)C1)C2 [Vildagliptin (LAF-237)],103%
8,O[C@@H](COc1cccc2ncccc12)CN1CCN(C2c3ccccc3[C@@H]3[C@H](c4ccccc42)C3(F)F)CC1 (stereo partly drawn),75.2%
9,CC[C@@H]1C(=O)N(C)c2cnc(Nc3ccc(C(=O)N[C@H]4CC[C@H](N5CCN(CC6CC6)CC5)CC4)cc3OC)nc2N1C(C)C [Volasertib (BI 6727)],29.3%
10,CO[C@@]1(NC(=O)CSC[C@@H](N)C(=O)O)C(=O)N2C(C(=O)O)=C(CSc3nnnn3C)CS[C@@H]21 [Cefminox Sodium],110%
11,Cc1cc(C)c2c(c1)[C@@H](N(Cc1cc(C(F)(F)F)cc(C(F)(F)F)c1)c1nnn(C)n1)CCCN2C[C@H]1CC[C@H](C(=O)O)CC1,88.1%
12,C#CCN[C@@H]1CCc2ccccc21 [Rasagiline Mesylate],98.1%
13,C[C@H]1CN(C[C@H](Cc2ccccc2)C(=O)NCC(=O)O)CC[C@@]1(C)c1cccc(O)c1 [Alvimopan dihydrate],104%
14,CN1CCN(CCOc2cc(OC3CCOCC3)c3c(Nc4c(Cl)ccc5c4OCO5)ncnc3c2)CC1 [Saracatinib (AZD0530)],38.7%
15,COc1nc2ccc(Br)cc2cc1[C@@H](c1ccccc1)[C@@](O)(CCN(C)C)c1cccc2ccccc12 [Bedaquiline],114%
16,COc1nc2ccc(Br)cc2cc1[C@@H](c1ccccc1)[C@@](O)(CCN(C)C)c1cccc2ccccc12 [Bedaquiline fumarate],111%
17,Cc1cn(-c2cc(NC(=O)c3ccc(C)c(Nc4nccc(-c5cnccn5)n4)c3)cc(C(F)(F)F)c2)cn1 [Radotinib],34.8%
18,C[N+](C)(C)CCO.O=C([O-])C(O)C(O)C(=O)O (stereo not drawn) [Choline bitartrate],97.1%
19,C[C@H](NC(=O)[C@@H](Cc1ccc2ccccc2c1)NC(=O)[C@@H](C)N)C(=O)N[C@@H](Cc1c[nH]c2ccccc12)C(=O)N[C@H](Cc1ccccc1)C(=O)N[C@@H](CCCCN)C(N)=O,97.6%
20,Cn1ncc(Cl)c1-c1cc(C(=O)N[C@H](CN)Cc2cccc(F)c2)sc1Cl,52.8%
21,CN(C)N(C)C(=O)[C@@]1(Cc2ccccc2)CCCN(C(=O)[C@@H](Cc2c[nH]c3ccccc23)NC(=O)C(C)(C)N)C1 [Anamorelin],97%
22,CN1CCc2nc(C(=O)N[C@@H]3C[C@@H](C(=O)N(C)C)CC[C@@H]3NC(=O)C(=O)Nc3ccc(Cl)cn3)sc2C1 [Edoxaban tosylate Monohydrate],124%
23,CN1CCc2nc(C(=O)N[C@@H]3C[C@@H](C(=O)N(C)C)CC[C@@H]3NC(=O)C(=O)Nc3ccc(Cl)cn3)sc2C1 [Edoxaban],115%
24,Cc1ccccc1-c1cc(N2CCN(C)CC2)ncc1N(C)C(=O)C(C)(C)c1cc(C(F)(F)F)cc(C(F)(F)F)c1 [Netupitant],114%
25,CC(=O)Oc1c(C)c(C)c2c(c1C)CCC(C)(CCC[C@H](C)CCC[C@H](C)CCCC(C)C)O2 (stereo partly drawn) [Vitamin E Acetate],116%
26,CC(=O)Oc1ccccc1C(=O)O.CC(=O)Oc1ccccc1C(=O)O.NC(N)=O [Carbasalate Calcium],90.3%
27,CNS(=O)(=O)C[C@H]1CC[C@H](N(C)c2[nH]cnc3nccc2-3)CC1,102%

row,SMILES,HSV-1 infection
1,Cc1cc(S(=O)(=O)O)c2c(C)ccc(C(C)C)cc1-2 [Sodium gualenate],93%
2,COc1ccc(C[C@@H]2c3cc(OC)c(OC)cc3CC[N@+]2(C)CCC(=O)OCCCCCOC(=O)CC[N@@+]2(C)CCc3cc(OC)c(OC)cc3[C@H]2Cc2ccc(OC)c(OC)c2)cc1OC [Cisatracurium Besylate],90.4%
3,NC(=O)[C@@H]1CC[C@@H]2CN1C(=O)N2OS(=O)(=O)O [Avibactam sodium],116%
4,CN(C)c1ccc2nc3ccc(=[N+](C)C)cc-3sc2c1 [Methylene Blue],3.01% (active)
5,COc1cc(S(=O)(=O)O)ccc1O [Sulfogaiacol],93.8%
6,N#CC1(c2ccc(NC(=O)c3cccnc3NCc3ccncc3)cc2)CCCC1,91.6%
7,CCCCc1nc2cc(/C=C/C(=O)NO)ccc2n1CCN(CC)CC [Pracinostat (SB939)],44.1%
8,C[C@@H](O)[C@@H]1NC(=O)[C@H](CCCCN)NC(=O)[C@@H](Cc2c[nH]c3ccccc23)NC(=O)[C@H](Cc2ccccc2)NC(=O)[C@@H](NC(=O)[C@H](N)Cc2ccccc2)CSSC[C@@H](C(=O)N[C@H](CO)[C@@H](C)O)NC1=O [Octreotide Acetate],93.8%
9,CC1=NN(c2ccc(C)c(C)c2)C(=O)/C1=N\Nc1cccc(-c2cccc(C(=O)O)c2)c1O [Eltrombopag],82.4%
10,CC1=NN(c2ccc(C)c(C)c2)C(=O)/C1=N\Nc1cccc(-c2cccc(C(=O)O)c2)c1O [Eltrombopag Olamine],99%
11,CS(=O)(=O)n1cc2c(n1)CN([C@H]1CO[C@H](c3cc(F)ccc3F)[C@@H](N)C1)C2 [Omarigliptin (MK-3102)],106%
12,CCCCCCCCCCCCCCCCOc1nc2ccc(C)cc2c(=O)o1 [Cetilistat],103%
13,CCOc1cc2ncc(C#N)c(Nc3ccc(OCc4ccccn4)c(Cl)c3)c2cc1NC(=O)/C=C/CN(C)C [Neratinib (HKI-272)],73.4%
14,CC(=O)N1C[C@H](O)C[C@H]1C(=O)O [Oxaceprol],97.8%
15,COC[C@H]1C[C@@H](c2nc(-c3ccc4c(c3)COc3cc5c(ccc6nc([C@@H]7CC[C@H](C)N7C(=O)[C@@H](NC(=O)OC)C(C)C)[nH]c65)cc3-4)c[nH]2)N(C(=O)[C@H](NC(=O)OC)c2ccccc2)C1 [Velpatasvir],102%
16,CCC/N=C1\S/C(=C\c2ccc(OC[C@H](O)CO)c(Cl)c2)C(=O)N1c1ccccc1C [Ponesimod],57.6%
17,CCOc1ccc(Cc2cc([C@]34OC[C@](CO)(O3)[C@@H](O)[C@H](O)[C@H]4O)ccc2Cl)cc1 [Ertugliflozin],114%
18,C=C1CC[C@H](O)C/C1=C/C=C1\CCC[C@]2(C)[C@@H]([C@H](C)CCCC(C)(C)O)CC[C@@H]12 [Calcifediol],89.7%
19,CCOC(=O)N[C@@H]1CC[C@@H]2[C@@H](C1)C[C@H]1C(=O)O[C@H](C)[C@H]1[C@H]2/C=C/c1ccc(-c2cccc(F)c2)cn1 [Vorapaxar],113%
20,CN[C@@H]1[C@@H](O)[C@@H](O[C@@H]2[C@@H](O)[C@H](O[C@H]3O[C@H](CN)[C@@H](O)[C@H](O)[C@H]3O)[C@@H](N)C[C@H]2NC(=O)[C@@H](O)CN)OC[C@]1(C)O [Isepamicin Sulphate],124%
21,CO/N=C(\C(=O)N[C@@H]1C(=O)N2C(C(=O)[O-])=C(C[n+]3cccc4c3CCC4)CS[C@H]12)c1csc(N)n1 [Cefpirome sulfate],108%
22,CC(C)(CO)C(O)C(=O)NCCCO (racemic) [DL-Panthenol],94%
23,CNC[C@H](O)[C@@H](O)[C@H](O)[C@H](O)CO.CNC[C@H](O)[C@@H](O)[C@H](O)[C@H](O)CO.O=C([O-])CN(CCN(CC(=O)[O-])CC(=O)O)CCN(CC(=O)[O-])CC(=O)O.[Gd+3] [Gadopentetate Dimeglumine],77.6%
24,COc1ccccc1OCCN [Carvedilol EP IMpurity E],82.6%
25,CC(C)[C@H]1C(=O)N[C@@H](CCCN=C(N)N)C(=O)NCC(=O)N[C@@H](CC(=O)O)C(=O)N[C@H](Cc2ccccc2)C(=O)N1C,86.4%
26,CNC(=O)c1ccc2cc([C@@]3(O)CCn4cncc43)ccc2c1 [TAK-700 (Orteronel)],58.5%
